From PubChem BioAssay AID588765 (NMMLSC, 2011) come the findings set out here.

“And” between values parts separate entries of the source, which are not always exact repeats. Equal entries are not always repeated. Out of some 1,100 compounds screened, fewer than 10 were called active.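 How the source made its calls: active means percent response below a set limit in fluorescence channel 1 and below 50% in channel 8; inactive means the rest.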 The list is a sample of the results.

This assay can be described thus: compound fluorescence in dual-transfected Am2.2 cells, confirmation, artefact control for beta2AR agonist internalization project, cell-based, FAP fluorogen, flow cytometry, cherry pick 1 (AID 588765).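 Further: low percent response here flags compound autofluorescence meaning a false positive.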 Particulars: fluorescence counterscreen, at 10 µM, stronger effect = lower value; percent response FL8: measured here: FL8 channel fluorescence.
`O=C1C(=O)N(CC2COc3ccccc3O2)c2ccccc21` (configuration not stated): the percent response FL1 was 108% (inactive) and the percent response FL8 came to 112%.

Consider `COc1ccc(-n2nc3c(N4CCC(C(=O)NCc5ccccc5)CC4)nnc(C)c3c2C)cc1`, for which the percent response FL1 is 130% (inactive) and the percent response FL8 is 115%.

In the case of `CCCOc1ccc(C(=O)C(CCC(CNCC)C(=O)c2ccc(OCCC)cc2)CNCC)cc1` (configuration not stated), the percent response FL1 is 82.8% (inactive) and the percent response FL8 turned out to be 76.7%.

As for `O=C(NCCCn1ccnc1)C1CCCN(S(=O)(=O)c2cc(Cl)ccc2Cl)C1` (configuration not stated), the percent response FL1 was 8.86% (inactive) and the percent response FL8 amounted to 109%.

On to `COc1cc(C#Cc2ccc3cc(CCCO)oc(=O)c3c2)cc(OC)c1`, for which the percent response FL1 was 92.6% (inactive) and the percent response FL8 stood at 102%.

Regarding `CCCCCCCCCCOC(=O)Cn1c(COc2ccc(C)cc2)[n+](C)c2ccccc21`, the percent response FL1 was 120% (inactive) and the percent response FL8 is 113%.

Turning to `CC(=O)c1ccc(NC(=O)c2ccc3c(Cl)c4c(nc3c2)CCCC4)cc1`, the percent response FL1 was 52.7% (inactive) and the percent response FL8 came out at 89.7%.

In the case of `CCOC(=O)c1ccc(NC(=O)Cn2nnc(-c3ccc(C)cc3)n2)cc1`, the percent response FL1 is 12.2% (inactive) and 8.97% (inactive); the percent response FL8 is 98.7% and 110%.

In the case of `O=S(=O)(Nc1ccc2[nH]ncc2c1)c1ccccc1Cl`, the percent response FL1 was 86% (inactive) and the percent response FL8 stood at 87.7%.

For the compound `COc1ccc(C(CCNCc2ccccc2F)c2ccc(F)cc2)cc1` (configuration not stated), the percent response FL1 is 101% (inactive) and the percent response FL8 was 110%.

On to `Cc1cc(S(=O)(=O)N2CCOCC2)ccc1OCC(=O)Nc1cccc(C(F)(F)F)c1`, for which the percent response FL1 is 97.5% (inactive) and the percent response FL8 is 108%.

For `CC(CCc1ccccc1)NCC(O)c1cccc([N+](=O)[O-])c1` (configuration not stated), the percent response FL1 was 120% (inactive) and the percent response FL8 amounted to 128%.

As for `CCOc1ccc(NC(=O)COc2ccc(S(=O)(=O)N3CCCC3)cc2)cc1`, the percent response FL1 is 109% (inactive) and the percent response FL8 came to 101%.

With `CCCN(CCc1ccccc1)C1CCc2c(O)cccc2C1` (configuration not stated), the percent response FL1 is 103% (inactive) and the percent response FL8 stood at 98.5%.

Turning to `Oc1ccc(N=Cc2sc3ccccc3c2Cl)cc1`, the percent response FL1 is 99.5% (inactive) and the percent response FL8 worked out at 93.9%.

On to `O=C(Nc1ccc2c(c1)OCCO2)C(c1ccc(F)cc1)N1CCCCC1` (configuration not stated), for which the percent response FL1 was 114% (inactive) and the percent response FL8 worked out at 111%.

With `CSc1ccc(CCNC(=O)C2CCN(c3nnc(-n4cccc4)s3)CC2)cc1`, the percent response FL1 was 45.7% (inactive) and the percent response FL8 was 94.2%.

For `N#Cc1cccc(NC(=O)COC(=O)c2ccccc2C(=O)c2ccc(Cl)c([N+](=O)[O-])c2)c1`, the percent response FL1 was 100% (inactive) and the percent response FL8 is 89%.

For `CC(=O)Nc1ccc(CN2CCC(Oc3ccc(C(=O)N4CCCC4)cc3)CC2)cc1`, the percent response FL1 is 109% (inactive) and the percent response FL8 is 109%.

As for `COc1ccc(S(=O)(=O)N2CCCC(C(=O)Nc3ccc(NC(=O)c4ccccn4)cc3)C2)cc1` (configuration not stated), the percent response FL1 is 45.3% (inactive) and the percent response FL8 was determined as 95.6%.

Turning to `CC(=O)Nc1ccc(Nc2c3ccccc3nc3ccccc23)cc1`, the percent response FL1 was 68.8% (inactive) and the percent response FL8 stood at 126%.

With `C=CCNC(=S)N/N=C/c1ccc(C)s1`, the percent response FL1 is 100% (inactive) and the percent response FL8 worked out at 93.3%.

As to `CCN1CCC2(CC1)N=C(c1ccc(F)cc1)C(=S)N2C(=O)c1ccc(C)cc1`, the percent response FL1 was 98.4% (inactive) and the percent response FL8 amounted to 96.3%.

As for `Cc1ccc(Cl)cc1NC(=O)CN1CCN(S(=O)(=O)N2CCOCC2)CC1`, the percent response FL1 was 99.8% (inactive) and the percent response FL8 came to 93.1%.

Turning to `CSc1ccc(CNC(=O)c2ccc(NC(=O)C3=CSCCO3)cc2)cc1`, the percent response FL1 is 16.2% (inactive) and the percent response FL8 worked out at 99.4%.

Take `Cc1ccc(Sc2cc(N3CCOCC3)nc(-c3ccccc3)n2)cc1`: the percent response FL1 is 29.8% (inactive) and the percent response FL8 is 111%.

As to `COc1ccc(OC)c(NC(=O)c2sc3nc(C)cc(C)c3c2N)c1`, the percent response FL1 is 45.6% (inactive) and the percent response FL8 turned out to be 111%.

For the compound `CC(=O)c1cccc(NC(=O)COc2ccc(S(=O)(=O)N3CCOCC3)cc2)c1`, the percent response FL1 was 112% (inactive) and the percent response FL8 turned out to be 104%.

For the compound `CCOc1ccccc1N1C(=O)CC(Sc2nccc(C)n2)C1=O` (configuration not stated), the percent response FL1 is 100% (inactive) and the percent response FL8 came out at 97.2%.

Consider `O=C(C1CCN(c2nnc(-n3cccc3)s2)CC1)N1CCc2ccccc2C1`, for which the percent response FL1 was 128% (inactive) and the percent response FL8 was determined as 104%.

As to `COc1ccc2c(c1OC)C(=O)OC2Nc1nc(-c2ccccc2)cs1` (configuration not stated), the percent response FL1 was 104% (inactive) and the percent response FL8 came out at 92.1%.

In the case of `OC(CNCc1ccc(Cl)c(Cl)c1)c1ccccc1` (configuration not stated), the percent response FL1 is 106% (inactive) and the percent response FL8 amounted to 113%.

In the case of `COc1ccc(OC)c(S(=O)(=O)N(C)CC(=O)N2CCN(c3ccccc3)CC2)c1`, the percent response FL1 was 95.4% (inactive) and 98.5% (inactive); the percent response FL8 was 99.7% and 105%.

`CCOc1ccccc1NC(=O)COc1ccc(S(=O)(=O)N2CCCC2)cc1`: the percent response FL1 was 110% (inactive) and the percent response FL8 is 107%.

Take `COc1ccc(-c2ccnc(SCC(=O)N3CCOCC3)n2)cc1`: the percent response FL1 was 103% (inactive) and the percent response FL8 stood at 100%.

On to `Cc1ccc(OCC(=O)Nc2ccc(-c3nc4ncccc4o3)cc2)cc1`, for which the percent response FL1 is 13.3% (inactive) and 14.1% (inactive); the percent response FL8 is 113% and 112%.
